# High-throughput results (PubChem BioAssay)
# Only some compounds are listed: those with a hit (about 2.1% of all), similar ones and a draw of the others.
# MsrA act: bovine MsrA enzyme activators, primary screen, biochemical, absorbance, HTS; Methionine sulfoxide reductase A (Bos taurus); purified bovine MsrA, absorbance read-out; activation, % at 10.6 µM; hit rate 0.3% among 360,000; AID 602163, 2012; in the data active means activation above about 7.5%;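 further: 0% = vehicle and 100% = reference activator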
# ABCB6 inh 2: ABCB6 transporter inhibitors, primary screen, K562-ABCB6 cells, flow cytometry, MLPCN library | AID 602162, 2011 | ATP-binding cassette sub-family B member 6 (Homo sapiens), Q9NP58 | fluorescence ratio to DMSO, % at 10 µM | K562-ABCB6 porphyrin accumulation, 1 h; active compounds read low | hit rate 0.19% among 360,000;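 active means fluorescence ratio to DMSO below 75%, the collection mean minus 3 SD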;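 further: signal is porphyrin accumulated inside mitochondria; 100% equals median channel fluorescence of DMSO control wells; lower ratio means ABCB6 inhibition with less porphyrin fluorescence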
# MsrA inh: bovine MsrA enzyme inhibitors, primary screen, biochemical, absorbance, HTS; Methionine sulfoxide reductase A (Bos taurus); purified bovine MsrA, absorbance read-out; inhibition, % at 15.5 µM; hit rate 0.75% among 360,000;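 further: 0% = vehicle wells with enzyme and 100% = reference inhibitor wells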
# SMARCA2 activ: SMARCA2 (BRM) function activators, primary screen, cell-based, luminescence, high throughput; AID 652017, 2013; hit rate 1% among 370,000; MG213 cells, MMTV-luciferase reporter, dexamethasone, overnight; activation, % at 9.1 µM; in the data active means activation above about 7.8%;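 further: 0% = vehicle wells and 100% = reference activator wells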
# MsrA conf: bovine MsrA inhibitors, retest, confirmation, biochemical, absorbance, HTS; purified bovine MsrA, absorbance read-out; shares compounds with MsrA inh; hit rate 41% among 2,300; inhibition, % at 15.5 µM;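 further: coupled to thioredoxin reductase with NADPH and selenocystamine and DMSO as substrate; 0% = vehicle only and 100% = full effect of reference inhibitor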
# SMARCA2 conf: SMARCA2 (BRM) function activators, confirmation, cell-based, luminescence, triplicate | shares compounds with SMARCA2 activ | MG213 cells, MMTV-luciferase with dexamethasone, overnight; MG213 cells expressing E1A, Rb sequestered; DMSO wells 0%, reference activator 100% | activation, % at 9.1 µM | hit rate 30% among 3,500;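 active means activation above its plate's cutoff, the mean activation of tested wells plus 3 SD, cut at about 7.9% in these data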
# GAL4-VP16 Luc: GAL4-VP16 luciferase reporter activation, counter-screen for SMARCA2 (BRM) activator project, cell-based, pG5luc, luminescence, high throughput | shares compounds with SMARCA2 activ | activation, % at 9.1 µM | hit rate 41% among 3,500 | HEK293 GAL4-VP16 pG5luc reporter; scaled: DMSO wells 0%, SAHA wells 100%;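 active means activation above the solvent-only control well mean plus 3 SD, averaged across control plates, cut at about 5.2% in these data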
# An asterisk follows results filed as active; . = no result shown. Unless noted, no stated cut-off is given here; in the data, active means inhibition above about 4.5%; inactive means the rest.
SMILES,MsrA act,ABCB6 inh 2,MsrA inh,SMARCA2 activ,SMARCA2 conf,GAL4-VP16 Luc,others
ClCCN(CCCl)c1ccc(-n2cnc3c(Cl)ncnc32)cc1,-3,98,0,16*,-3,0,
COC(=O)C1=CCCN(C)C1,-1,98,1,1,.,.,
Cc1cccc(-n2c(/C=C/c3ccc([N+](=O)[O-])o3)nc3ccccc3c2=O)c1,-4,227,-1,0,.,.,
O=C(NC1CN2CCC1CC2)c1cc(-c2ccc(Cl)cc2)nc2ccccc12 (configuration not stated),.,.,.,11*,2,2,
Cn1c(=O)c2c(nc(N/N=C/c3c(O)n(-c4ccccc4)c(=S)[nH]c3=O)n2C)n(C)c1=O,-1,98,1,1,.,.,
Nc1ccccc1C(=O)OCC(=O)N1CCc2ccccc21,4,77,1,8.7*,7,7.5*,
CCn1c(O)c(/C=N/NC(=O)c2ccccc2)c(=O)n(CC)c1=S,-11,99,0,8.1*,5,2,
OC1/C(=C/c2ccccc2F)N2CCC1CC2 (configuration not stated),-7,93,0,-2,.,.,
COc1ccc(-n2c(/C=C3\C(=O)Nc4ccccc43)nc3ccccc3c2=O)cc1,-4,101,-1,-2,.,.,
Cc1ccc(S(=O)(=O)N2Cc3cnnn3-c3ccccc3C2C#N)cc1 (configuration not stated),-7,98,-2,-4,.,.,
CN(C(=O)Oc1cccc2ccccc12)C1C=CCC1 (configuration not stated),-1,96,0,9.9*,4,4,
CC(=O)Nc1ccc(S(=O)(=O)N2Cc3cnnn3-c3ccccc3C2C#N)cc1 (configuration not stated),-5,98,1,9.7*,-1,1,
N/C(=N\N=C/c1ccc(-c2ccc(O)c(C(=O)O)c2)o1)N[N+](=O)[O-],-4,101,5.2*,-3,.,.,MsrA conf=4.7*
COc1cccc(-n2c(CN3CCOCC3)nc3ccc([N+](=O)[O-])cc3c2=O)c1,-4,87,1,11*,5,1,
CCC1CCCCN1CC(=O)c1ccc(OC(F)F)cc1 (configuration not stated),-3,98,0,14*,-4,1,
CC(C)n1c(=O)c(C=Nc2cccc([N+](=O)[O-])c2)c(O)n(CCc2ccccc2)c1=O,0,101,3,1,.,.,
COc1ccc2c(c1)/C(=C/c1cnc[nH]1)C(=O)N2,-7,98,3,17*,11*,2,
N[C@@H](Cc1ccc(N(CCCl)CCCl)cc1)C(=O)O,0,108,1,3,.,.,
C=CCOC(=O)c1ccccc1N,-3,103,0,-3,.,.,
CC(=O)N1c2ccccc2C(c2ccccc2)=NCC1C(=O)NC1CCCCC1 (configuration not stated),.,.,.,2,.,.,
O=C(NC1CN2CCC1CC2)c1ccc(Cl)cc1 (configuration not stated),.,.,-2,-1,.,.,
CN(C)C(=S)SSC(=S)N(C)C,3,104,-1,15*,-15,16*,
O=c1c2ccccc2nc(/C=C/c2ccc([N+](=O)[O-])o2)n1-c1ccc(O)cc1,-5,322,1,9.5*,-14,1,
CN1CCc2cc(O)cc3c2[C@H]1Cc1ccc(O)c(O)c1-3,-7,103,0,1,.,.,
Cc1ccc2c(c1)NP(=S)(Oc1ccccc1)N2 (configuration not stated),-2,99,0,10*,1,3,
SMILES,MsrA act,ABCB6 inh 2,MsrA inh,SMARCA2 activ,SMARCA2 conf,GAL4-VP16 Luc,others
O=C1c2ccccc2-c2cccc3cccc1c23,-2,103,-1,8.6*,9.5*,2,
Cc1ccc(NC(=O)CC[C@H]2O[C@@H](n3cnc4c(NC(=O)c5ccccc5)ncnc43)[C@H](O)[C@@H]2O)cc1C,4,99,3,-1,.,.,
CCOC(=O)[C@]12Cc3cc4ccccc4cc3[C@H]1N(Cc1ccccc1)C(=O)c1cc(OC)ccc12,-1,93,0,1,.,.,
COc1ccccc1-n1c(-c2ccc(C)cc2)nc2ccccc2c1=O,-4,101,0,-1,.,.,
CN(C)c1ccc(C=C2C(=O)NC(=S)NC2=O)cc1[N+](=O)[O-],-8,88,7.3*,-1,.,.,MsrA conf=3
CCCNC(=O)N1CCC2(CC1)OCCO2,-13,94,1,2,.,.,
CC(=O)NCC1=C(c2ccc(S(C)(=O)=O)cc2)C[C@@H]2CC[C@H]1N2CCOc1ccccc1,.,.,0,-1,.,.,
COc1cc2c3cc1Oc1cc(ccc1O)C[C@@H]1c4c(cc(OC)c(O)c4Oc4ccc(cc4)C[C@H]3N(C)CC2)CCN1C,-1,110,-1,10*,16*,1,
COC(=O)[C@@H]1N=C(c2ccc(OC)cc2)O[C@]12C(=O)N(C)c1ccc(Cl)cc12,-11,89,2,-3,.,.,
COc1ccc(N2C(=O)CC(N3CC=C(c4ccccc4)CC3)C2=O)cc1 (configuration not stated),0,115,0,11*,-1,1,
Cc1cc(C(=O)CS(=O)(=O)c2ccccc2)cc(C)c1OC(=O)N(C)C,-3,100,0,13*,7,8.8*,
